Activity calls are given as the source filed them. The calls were made as follows: active = hit-call score of the fitted dose curve at least 0.9, where 1 is the maximum; inactive = score below 0.9.

Holding throughout (settings): mRNA level, 48 h; actives raise or lower the signal
Read-out in test [1]: DNA damage-inducible transcript 3 (DDIT3), DDIT3 (gene 1649)
Nature of the test: LTEA_HepaRG_DDIT3: Life Technologies and Expression Analysis (LTEA) Assay for DNA damage-inducible transcript 3 (DDIT3) using HepaRG (AID 2283488). The gist of the method:
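Cells are human HepaRG liver cells treated for 48 h with eight half-log concentrations up to 100 uM in 0.5% DMSO. Transcript levels come from qRT-PCR normalized to three housekeeping genes, with activity fitted in both directions relative to vehicle.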

Read-out in test [2]: Pro-epidermal growth factor (Homo sapiens) (UniProt P01133)
Nature of the test: LTEA_HepaRG_EGF: Life Technologies and Expression Analysis (LTEA) Assay for Epidermal growth factor (EGF) using HepaRG (AID 2283489). The gist of the method: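 Concentration-response mRNA assay: HepaRG cells dosed 48 h (max 100 uM, 0.5% DMSO), EGF measured by qRT-PCR and normalized to ACTB/GAPDH/POLR2A.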

Read-out in test [3]: Early growth response protein 1 (EGR1) transcription factor, EGR1 (gene 1958)
The test is described as follows: LTEA_HepaRG_EGR1: Life Technologies and Expression Analysis (LTEA) Assay for Early growth response protein 1 (EGR1) transcription factor using HepaRG (AID 2283490). The gist of the method:
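EGR1 transcript levels quantified by qRT-PCR (Fluidigm arrays) against three housekeeping genes after 48 h chemical exposure of HepaRG cells. Eight-point half-log series topping at 100 uM, 0.5% DMSO vehicle, analyzed for gain or loss.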

Read-out in test [4]: Ezrin (EZR), EZR (gene 7430)
Nature of the test: LTEA_HepaRG_EZR: Life Technologies and Expression Analysis (LTEA) Assay for Ezrin (EZR) using HepaRG (AID 2283491). The gist of the method:
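Differentiated human HepaRG cells, 48 h after plating, were exposed in serum-free induction medium for 48 hours to eight half-log concentrations up to 100 uM in 0.5% DMSO. EZR mRNA was measured by TaqMan qRT-PCR, normalized to ACTB, GAPDH and POLR2A, and fitted bidirectionally against DMSO.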

Read-out in test [5]: Cytochrome P450 3A7 (Homo sapiens) (UniProt P24462)
Nature of the test: LTEA_HepaRG_CYP3A7: Life Technologies and Expression Analysis (LTEA) Assay for CYP3A7 using HepaRG (AID 2283492). The gist of the method: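 qRT-PCR of CYP3A7 in HepaRG lysates after 48 h treatment; concentration-response (8 points, max 100 uM) analysed bidirectionally relative to 0.5% DMSO controls.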

Read-out in another test: CYP3A5 (gene 1577)
Nature of the test: LTEA_HepaRG_CYP3A5: Life Technologies and Expression Analysis (LTEA) Assay for CYP3A5 using HepaRG (AID 2283493). The gist of the method: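 Human HepaRG hepatic cells receive 48 h chemical treatment at eight concentrations (half-log steps from 100 uM) in 0.5% DMSO. Expression of CYP3A5 is quantified by Fluidigm qRT-PCR and normalized to three reference genes.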

Read-out in test [6]: Fatty Acid-Binding Protein 1 (FABP1), FABP1 (gene 2168)
The test is described as follows: LTEA_HepaRG_FABP1: Life Technologies and Expression Analysis (LTEA) Assay for Fatty Acid-Binding Protein 1 (FABP1) using HepaRG (AID 2283494). The gist of the method: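 FABP1 expression by TaqMan qRT-PCR, normalised to three housekeeping genes, in HepaRG cells after 48 h chemical treatment. Eight-point half-log series topping at 100 uM in 0.5% DMSO, duplicates; gain or loss fitted relative to vehicle.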

Read-out in test [7]: Cytochrome P450 4A22 (Homo sapiens) (UniProt Q5TCH4)
The test is described as follows: LTEA_HepaRG_CYP4A22: Life Technologies and Expression Analysis (LTEA) Assay for Cytochrome P450 4A22 (CYP4A22) using HepaRG (AID 2283495). The gist of the method: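 Concentration-response (8 points, max 100 uM, 0.5% DMSO) in human HepaRG liver cells after 48 h exposure. CYP4A22 mRNA by TaqMan qRT-PCR with housekeeping-gene normalization.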

Read-out in test [8]: Cytochrome P450 7A1 (Homo sapiens) (UniProt P22680)
Nature of the test: LTEA_HepaRG_CYP7A1: Life Technologies and Expression Analysis (LTEA) Assay for Cytochrome P450 7A1 (CYP7A1) using HepaRG (AID 2283496). The gist of the method: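 HepaRG, 48 h exposure, 8-pt half-log series from 100 uM, 0.5% DMSO vehicle, duplicates. Readout: TaqMan qRT-PCR mRNA vs three housekeeping genes; bidirectional curve fit against DMSO baseline.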

Read-out in test [9]: Glutathione S-Transferase (GSTA2), GSTA2 (gene 2939)
Nature of the test: LTEA_HepaRG_GSTA2: Life Technologies and Expression Analysis (LTEA) Assay for Glutathione S-Transferase (GSTA2) using HepaRG (AID 2283497). The gist of the method: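 GSTA2 transcript levels came from Fluidigm TaqMan qRT-PCR normalized to three housekeeping genes, fitted in both directions against DMSO. HepaRG cultures received chemicals for 48 h in serum-free induction medium (0.5% DMSO), 8 half-log concentrations up to 100 uM, duplicate.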

Read-out in test [10]: Glutamate-cysteine ligase catalytic (GCLC), GCLC (gene 2729)
The test is described as follows: LTEA_HepaRG_GCLC: Life Technologies and Expression Analysis (LTEA) Assay for Glutamate-cysteine ligase catalytic (GCLC) using HepaRG (AID 2283498). The gist of the method:
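Expression by TaqMan qRT-PCR, normalized to three housekeeping genes (ACTB, GAPDH, POLR2A), with up- or down-regulation fitted against DMSO. HepaRG cells dosed in duplicate for 48 h with 8 half-log concentrations up to 100 uM, vehicle 0.5% DMSO.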

Read-out in test [11]: growth arrest and DNA damage 45 (GADD45G), GADD45G (gene 10912)
The test is described as follows: LTEA_HepaRG_GADD45G: Life Technologies and Expression Analysis (LTEA) Assay for growth arrest and DNA damage 45 (GADD45G) using HepaRG (AID 2283499). The gist of the method: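 Concentration-response in HepaRG: 48 h dosing, 0.5% DMSO, highest level 100 uM. GADD45G expression by qRT-PCR, normalised to endogenous controls; bidirectional fit to DMSO.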

Read-out in test [12]: Glutamate-cysteine ligase regulatory (GCLM), GCLM (gene 2730)
Nature of the test: LTEA_HepaRG_GCLM: Life Technologies and Expression Analysis (LTEA) Assay for Glutamate-cysteine ligase regulatory (GCLM) using HepaRG (AID 2283500). The gist of the method:
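Endpoint is GCLM transcript level by qRT-PCR, normalized to three housekeeping genes, after 48 h chemical exposure of human HepaRG cells (0.5% DMSO vehicle, top 100 uM, half-log dilutions). Fitting was bidirectional relative to DMSO.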

Read-out in test [13]: Glutathione S-transferase M3 (GSTM3), GSTM3 (gene 2947)
The test is described as follows: LTEA_HepaRG_GSTM3: Life Technologies and Expression Analysis (LTEA) Assay for Glutathione S-transferase M3 (GSTM3) using HepaRG (AID 2283501). The gist of the method: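 Expression of GSTM3 is determined by qRT-PCR in human liver HepaRG cells treated 48 h with an 8-point half-log range from 100 uM in 0.5% DMSO.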

Read-out in test [14]: Heat shock 70 kDa protein 1 (HSPA1A), gene 3303
Nature of the test: LTEA_HepaRG_HSPA1A: Life Technologies and Expression Analysis (LTEA) Assay for Heat shock 70 kDa protein 1 (HSPA1A) using HepaRG (AID 2283502). The gist of the method: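 Cells were plated and cultured for 48 h, then switched to serum-free induction medium. Chemicals were added at eight half-log concentrations up to 100 uM for 48 h. RNA was then isolated and HSPA1A measured by qRT-PCR with bidirectional curve fitting against DMSO.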

Read-out in test [15]: Hypoxia-inducible factor 1-alpha (Homo sapiens) (UniProt Q16665)
The test is described as follows: LTEA_HepaRG_HIF1A: Life Technologies and Expression Analysis (LTEA) Assay for Hypoxia-inducible factor 1 (HIF1A) Trancription factor using HepaRG (AID 2283503). The gist of the method:
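HIF1A transcript level read by qRT-PCR (ACTB, GAPDH, POLR2A normalization) after 48 h chemical exposure of HepaRG cultures. Eight half-log concentrations, top 100 uM, 0.5% DMSO vehicle, duplicates; bidirectional curve fit against DMSO baseline.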

Read-out in test [16]: 3-Hydroxy-3-Methylglutaryl-CoA Synthase 2 (HMGCS2), HMGCS2 (gene 3158)
Nature of the test: LTEA_HepaRG_HMGCS2: Life Technologies and Expression Analysis (LTEA) Assay for 3-Hydroxy-3-Methylglutaryl-CoA Synthase 2 (HMGCS2) using HepaRG (AID 2283504). The gist of the method: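 This steatosis marker was read as HMGCS2 mRNA change in HepaRG cells treated 48 h with up to 100 uM chemical. Normalisation used housekeeping genes; activity in either direction was fitted relative to 0.5% DMSO vehicle.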

Read-out in a further test: HGF (gene 3082)
Nature of the test: LTEA_HepaRG_HGF: Life Technologies and Expression Analysis (LTEA) Assay for Hepatocyte Growth Facto (HGF) using HepaRG (AID 2283505). The gist of the method: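 Using HepaRG monolayers kept in 0.5% DMSO, chemicals were tested in duplicate over eight half-log concentrations from 100 uM for 48 h. Endpoint: HGF mRNA change relative to DMSO, normalized to ACTB/GAPDH/POLR2A.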

Read-out in test [17]: Insulin Like Growth Factor 1 (IGF1), IGF1 (gene 3479)
Nature of the test: LTEA_HepaRG_IGF1: Life Technologies and Expression Analysis (LTEA) Assay for Insulin Like Growth Factor 1 (IGF1) using HepaRG (AID 2283506). The gist of the method: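 Cells are thawed, plated and cultured 48 h, then exposed in duplicate to chemical (highest 100 uM, half-log steps, 0.5% DMSO) for another 48 h. Total RNA is analysed by Fluidigm qRT-PCR for IGF1 expression relative to vehicle.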

Read-out in test [18]: Intercellular Adhesion Molecule 1 (ICAM1), ICAM1 (gene 3383)
The test is described as follows: LTEA_HepaRG_ICAM1: Life Technologies and Expression Analysis (LTEA) Assay for Intercellular Adhesion Molecule 1 (ICAM1) using HepaRG (AID 2283507). The gist of the method: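 Using the human liver line HepaRG, compounds are tested in duplicate over 48 h at concentrations up to 100 uM. Expression is determined by TaqMan qRT-PCR, normalized to endogenous controls, and analysed relative to 0.5% DMSO vehicle.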

Hypoxia-inducible factor 1-alpha (Homo sapiens), sequence (Q16665 whole entry, looked up): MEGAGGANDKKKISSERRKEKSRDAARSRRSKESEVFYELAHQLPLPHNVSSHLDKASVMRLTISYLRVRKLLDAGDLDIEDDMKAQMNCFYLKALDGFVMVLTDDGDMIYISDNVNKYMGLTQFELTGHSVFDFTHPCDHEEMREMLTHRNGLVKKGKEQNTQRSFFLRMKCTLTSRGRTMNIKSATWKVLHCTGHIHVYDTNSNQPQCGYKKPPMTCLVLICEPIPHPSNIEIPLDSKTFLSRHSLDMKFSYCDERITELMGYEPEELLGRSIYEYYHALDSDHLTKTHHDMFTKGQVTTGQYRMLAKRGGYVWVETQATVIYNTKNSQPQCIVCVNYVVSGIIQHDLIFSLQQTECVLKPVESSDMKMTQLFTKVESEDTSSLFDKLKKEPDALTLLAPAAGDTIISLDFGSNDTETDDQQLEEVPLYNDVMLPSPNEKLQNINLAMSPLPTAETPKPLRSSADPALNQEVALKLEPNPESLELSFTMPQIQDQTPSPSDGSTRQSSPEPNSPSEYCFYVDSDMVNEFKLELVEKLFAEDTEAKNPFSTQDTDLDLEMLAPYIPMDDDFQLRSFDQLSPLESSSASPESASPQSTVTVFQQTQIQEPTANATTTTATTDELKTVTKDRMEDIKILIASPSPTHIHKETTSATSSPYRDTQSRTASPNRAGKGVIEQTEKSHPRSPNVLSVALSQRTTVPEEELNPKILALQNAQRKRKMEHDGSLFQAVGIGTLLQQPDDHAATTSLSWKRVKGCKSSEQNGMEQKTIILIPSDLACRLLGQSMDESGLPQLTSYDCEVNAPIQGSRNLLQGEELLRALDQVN
Cytochrome P450 3A7 (Homo sapiens), sequence (P24462 whole entry, looked up): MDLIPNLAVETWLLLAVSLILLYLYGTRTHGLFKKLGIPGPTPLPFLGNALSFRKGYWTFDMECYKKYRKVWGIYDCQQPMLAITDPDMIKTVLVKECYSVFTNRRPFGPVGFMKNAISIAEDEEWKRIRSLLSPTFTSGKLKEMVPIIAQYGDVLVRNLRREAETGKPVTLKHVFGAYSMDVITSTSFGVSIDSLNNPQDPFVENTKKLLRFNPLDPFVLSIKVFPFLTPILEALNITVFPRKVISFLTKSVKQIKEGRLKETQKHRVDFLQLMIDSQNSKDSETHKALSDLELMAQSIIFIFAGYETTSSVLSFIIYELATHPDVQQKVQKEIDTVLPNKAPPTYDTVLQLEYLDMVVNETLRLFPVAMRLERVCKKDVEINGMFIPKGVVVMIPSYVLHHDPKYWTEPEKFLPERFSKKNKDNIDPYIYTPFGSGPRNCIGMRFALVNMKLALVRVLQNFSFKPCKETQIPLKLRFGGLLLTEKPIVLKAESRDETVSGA

In the case of `CC(C)C(=O)OCC(C)(C)C(OC(=O)C(C)C)C(C)C` (stereo unspecified), the outcome (in [1]; in test [2]; in test [3]; in [4]; in test [5]; in the test with CYP3A5 (gene 1577)) was inactive. Further, the compound was classed as inactive in test [6], in test [7], in test [8], in test [9], in test [10] and in test [11]. Also, the result (in [12]; in [13]; in test [14]; in [15]; in test [16]; with HGF (gene 3082)) was inactive. Besides, the outcome in [17] and in [18] was inactive.

Regarding `O=S(=O)(O)C(F)(F)C(F)(F)C(F)(F)C(F)(F)F`, the outcome (in [1]; in test [2]; in test [3]; in [4]; in test [5]; with CYP3A5 (gene 1577)) was inactive. The outcome in [6], in test [7], in test [8], in [9], in [10] and in [11] was inactive. For the same compound, the result (in test [12]; in [13]; in test [14]; in [15]; in test [16]; with HGF (gene 3082)) was inactive. Moreover, the compound was called inactive in test [17] and in test [18].

As to `CN(C)c1nc(=O)n(C2CCCCC2)c(=O)n1C`, the outcome (in test [1]; in test [2]; in test [3]; in test [4]; with CYP3A5 (gene 1577); in test [6]) was inactive. Moreover, the result in [7], in [8], in test [9], in test [10], in test [11] and in [12] was inactive. The compound was called inactive in test [13], in [14], in test [15], in test [16] and in test [17]. For the same compound, the AC50 in test [5] is 28.6 µM (active); in [18], 5.44 µM (active).

Take `Cc1cc(-c2ccc(N)c(C)c2)ccc1N`: the result (in test [1]; in test [2]; in [3]; in [4]; in [5]; with CYP3A5 (gene 1577)) was inactive. The outcome in test [7], in test [9], in test [10], in test [12], in test [14] and in test [15] was inactive. For the same compound, the compound was classed as inactive (with HGF (gene 3082); in test [17]; in test [18]). Moreover, the AC50 in [6] was 24.9 µM (active); in test [8] it was 9.92 µM (active); in [11], 26 µM (active); in [16], 19.3 µM (active).

For `Nn1cnnc1`, the outcome (in test [1]; in test [2]; in [3]; in [4]; in test [5]; with CYP3A5 (gene 1577)) was inactive. Besides, the compound was classed as inactive in [6], in test [7], in test [8], in test [9], in test [10] and in test [11]. Also, the result (in test [12]; in test [14]; in test [15]; in test [16]; with HGF (gene 3082); in test [17]) was inactive. In addition, the compound was called inactive in [18].

On to `CCCCCCCCOC(=O)c1ccccc1C(=O)OCCCCCCCC`, for which the compound was classed as inactive (in test [1]; in test [2]; in test [3]; in test [4]; in test [5]; with CYP3A5 (gene 1577)). Moreover, the outcome in [6], in test [7], in test [8], in test [9], in [10] and in test [11] was inactive. Further, the result (in [12]; in test [14]; in test [15]; in test [16]; with HGF (gene 3082); in [17]) was inactive. In addition, the call in test [18] was inactive.

For orientation: AC50 means the concentration giving half of the maximal activity seen.

Source of the values: PubChem BioAssay (EPA / NIEHS).
